Assay outcomes (PubChem BioAssay)
Hits are enriched below; roughly 2.4% of the tested compounds scored in any of these assays.
AmpC inh det: inhibitors of E. coli AmpC beta-lactamase with detergent; P00811; 0.09% of 71,000 active; Potency, µM (series often up to 28.7 µM); AID 584; purified AmpC, nitrocefin hydrolysis with detergent; active = well fitted curve in the direction sought with a large enough effect; inconclusive = small, poorly fitted or top-dose-only effect
Target sequence (P00811 whole entry, looked up): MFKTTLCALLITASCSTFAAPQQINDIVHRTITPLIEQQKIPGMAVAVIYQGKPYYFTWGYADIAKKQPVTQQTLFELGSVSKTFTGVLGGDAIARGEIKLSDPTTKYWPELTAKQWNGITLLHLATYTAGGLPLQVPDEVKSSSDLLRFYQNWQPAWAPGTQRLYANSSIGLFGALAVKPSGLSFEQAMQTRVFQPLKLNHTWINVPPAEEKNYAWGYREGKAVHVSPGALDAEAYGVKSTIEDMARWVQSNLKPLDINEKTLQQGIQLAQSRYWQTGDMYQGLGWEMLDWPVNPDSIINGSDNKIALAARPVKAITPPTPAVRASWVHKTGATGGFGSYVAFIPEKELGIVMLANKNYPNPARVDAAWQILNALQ
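E. coli AmpC (5.3 nM) in 20 mM phosphate pH 7.0 with 0.01% Triton X-100, preincubated 15 min RT with compound; nitrocefin (2 uL of 800 uM stock) hydrolysis followed by 480 nm absorbance every 20 s over 4 min.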
LT uptake inh: inhibitors of anthrax lethal toxin internalization | Cells, anthrax lethal toxin internalization, FRET ratio (460/530) | 0.67% of 70,000 active | Potency, µM (doses to about 40 µM), most hits filed as inhibitors; also: nearly all actives have a fitted effect of over 50% in size
AmpC nodet inh: blocks E. coli AmpC beta-lactamase in absence of detergent; P00811; AmpC nitrocefin hydrolysis, absorbance 480 nm, no detergent; Potency, µM (top dose mostly 28.7 µM); 1.8% of 71,000 active; AID 585
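AmpC in 20 mM phosphate buffer pH 7.0 was preincubated 15 min at room temperature with compounds. Nitrocefin (800 uM stock) was then added and hydrolysis followed at 480 nm every 20 s for 4 min.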
Prx2 Sm inh: blocks S. mansoni peroxiredoxin 2 enzymatic activity. S. mansoni Prx2 activity coupled to TGR/GSH (TGR is thioredoxin glutathione reductase), NADPH fluorescence loss, qHTS. Potency, µM. 0.07% of 65,000 active
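Prx2 inhibition was measured as reduced NADPH consumption when electrons flowed from NADPH through TGR and glutathione to Prx2 and H2O2. Plates were read kinetically over 8 min; enzyme reagents were held at 4 deg C during dispensing.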
Numbers stand for hits; 0 = inactive; ? = inconclusive; - = not tested or not shown; [ ] = another dose, or the depositor's remark. Unless noted, calls follow the shape of the full dose curve.

SMILES	AmpC inh det	LT uptake inh	AmpC nodet inh	Prx2 Sm inh
O=C(O)C1=CC(=C(c2ccc(O)c(C(=O)O)c2)c2ccc(O)c(C(=O)O)c2)C=CC1=O	10µM	?	7.9µM	0
CCOc1ccc(-n2c(Cc3cc(=O)[nH]c(=O)[nH]3)nnc2SC(C)C)cc1	0	?	0	0
c1ccc(-c2ccc(-c3nc(-c4ccccn4)no3)cc2)cc1	0	3.2µM	0	-
CC(=O)N1CCC2(CC1)CCN(c1ccc(-c3ccccc3)cc1)CC2	0	0	0	0
Cc1cc(O)ccc1Nc1nc2ccccc2nc1Nc1ccc(O)cc1C	0	0	13µM	-
N#Cc1ccc(CN2CC[C@@]3(CCCN(C(=O)c4cnccn4)C3)C2)cc1	0	?	0	0
CC(C)CC(=O)Nc1c2c(nn1-c1ccc(F)cc1)CSC2	0	0	4µM[single pt active]	0
Cc1nonc1NC(=O)CSc1nc2cc(Cl)ccc2c2c1CCCC2	0	0	13µM	0
CCC/C=C(\CCC)C(NP(=O)(c1ccccc1)c1ccccc1)c1ccc(C(F)(F)F)cc1 (stereo not drawn)	0	?	0	0
COc1ccc2c(c1)c(CC(=O)O)c(C)n2C(=O)c1ccc(Cl)cc1	0	?	0	0
COc1ccc(NC(=O)Nc2nnc(N3CCCCC3C)s2)cc1OC (stereo not drawn)	0	0	4µM[single pt active]	-
CC1CCCCN1CCNC(=O)CC1Oc2ccccc2NC1=O (stereo not drawn)	0	?	2.5µM[single pt active]	0
N#Cc1cccc(-c2nc(NCc3cccnc3)c3ccccc3n2)c1	10µM	?	0.63µM	0
c1ccc(N2CCN(c3ncnc4c3oc3ccccc34)CC2)cc1	0	15.8µM	0	0
O=C(NCc1ccccc1)c1noc2c1CCCC2	0	0	0	0
NC(=O)c1cc(Cl)cn(-c2ccccc2)c1=O	0	0	3.2µM[single pt active]	0
CCn1ccnc1C(O)c1cccc(OC)c1OC (stereo not drawn)	0	0	3.98µM[single pt active]	0
O=C1CC(c2ccc(S(=O)(=O)NCc3ccncc3)cc2)CN1 (stereo not drawn)	0	0	4µM[single pt active]	0
CSc1ccccc1NC(=O)c1ccncc1	0	0	0	0
O=C(c1ccco1)N1CCN(c2ncnc3c2cnn3-c2ccccc2)CC1	0	-	0	0
Nc1ccccc1O.O.O=C(O)[C@H]1[O][Sb][O][C@H]1C(=O)O	0[5.75 µM]	?	0[5.75 µM]	0.22
CCCCN(C)C(=O)c1ccc(CS(=O)(=O)c2ccccc2C)o1	0	0	4µM[single pt active]	0
CCn1c(=O)c2cc(C(=O)N3CCOCC3)sc2c2ccccc21	0	0	4µM[single pt active]	0
Oc1ccc(Cl)cc1C=Nc1cnc2ccccc2c1	0[5.75 µM]	0[8 µM]	0[5.75 µM]	0
CCOC(=O)CNc1c(N2CCN(c3ccccn3)CC2)c(=O)c1=O	0	0	4µM[single pt active]	0
SMILES	AmpC inh det	LT uptake inh	AmpC nodet inh	Prx2 Sm inh
Cc1ccc2c(c1)NC(=O)C(CC(=O)NC1CCCCC1C)O2 (stereo not drawn)	0	0	4µM[single pt active]	0
CCN1CCN(c2ncc(C(=O)Nc3ccccc3C(=O)OC)c3ccccc23)CC1	0	10µM	0	0
Cc1ccccc1NS(=O)(=O)c1ccc(C2CNC(=O)C2)cc1 (stereo not drawn)	0	0	0	0
Cc1ccc(-n2cnc3c(sc4nccc(N(C)C)c43)c2=O)cc1	0	6.31µM	0	-
CC[N+](CC)(CC)CCOc1ccc(/C=C\c2ccccc2)cc1	0	0	0	0
CCC(Oc1ccc2ccccc2c1)C(=O)O (stereo not drawn)	0	0	0	0
COc1cccc(NC(=O)c2oc3ccccc3c2NC(=O)C(C)(C)C)c1	0	12.6µM	0	0
Ic1ccccc1CN[C@@H]1C2CCN(CC2)[C@H]1C(c1ccccc1)c1ccccc1	0	16µM	0	0
CN[C@H]1CC[C@@H](c2ccc(Cl)c(Cl)c2)c2ccccc21	-	10µM	-	-
CCCCN1C(=O)c2ccccc2C1C(=O)NC1CCCC1 (stereo not drawn)	0	0	0	0
C=C[C@@H]1CN2CC[C@H]1C[C@H]2[C@@H](O)c1ccnc2ccccc12	0	?	0	0
COc1ccc(CCNC(=O)CSc2nc(N)c(C#N)c(-c3cccs3)c2C#N)cc1OC	0	?	0	0
O=C(Cn1ncc2c(=O)oc3ccccc3c21)N(Cc1ccco1)C1CCCCC1	0	0	3.2µM[single pt active]	0
Cc1ccccc1NC(=O)CN1C(=O)COc2ccc(Cl)cc21	0	10µM	0	0
CO[C@@H]1COC(=O)CCC[C@@H](C)[C@H](OC)COC(=O)CCC[C@H]1C	-	0[8 µM]	-	-
CCOC(=O)N1CCC(NC(=O)CCc2c(C)nc3c(c(C)nn3-c3ccccc3)c2C)CC1	0	0	3.98µM[single pt active]	0
